# Screens (PubChem)
# D2 PAM-1: Beta-Arrestin HTS for Positive Allosteric Modulators of the Human D2 Dopamine Receptor: Potentiators. 0.23% of 360,000 active. D(2) dopamine receptor (Homo sapiens), P14416. potentiation, % (no concentration beside the values). DiscoveRx D2 beta-arrestin cells, luminescence, 90 min; 100% = 57 uM dopamine signal; in the data active = potentiation above about 50%; inconclusive = mostly about 30% to 49%
# Target sequence (P14416 whole entry, looked up): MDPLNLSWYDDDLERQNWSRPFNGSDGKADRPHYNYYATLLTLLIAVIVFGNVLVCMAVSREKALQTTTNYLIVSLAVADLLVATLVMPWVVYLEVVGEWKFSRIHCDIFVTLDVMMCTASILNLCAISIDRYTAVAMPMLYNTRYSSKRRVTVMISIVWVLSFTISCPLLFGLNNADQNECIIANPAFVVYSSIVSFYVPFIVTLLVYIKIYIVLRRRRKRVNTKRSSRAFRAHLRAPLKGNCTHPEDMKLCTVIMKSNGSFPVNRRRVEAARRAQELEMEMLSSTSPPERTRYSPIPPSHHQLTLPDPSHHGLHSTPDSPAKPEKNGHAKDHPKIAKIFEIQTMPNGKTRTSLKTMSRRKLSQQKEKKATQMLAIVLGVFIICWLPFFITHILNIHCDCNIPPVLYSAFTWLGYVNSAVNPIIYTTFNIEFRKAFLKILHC
#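 PathHunter D2 cells, attached overnight at 37 deg C, received compound in DMSO plus dopamine at EC20 (50 nM final) for 90 min at 37 deg C. Beta-arrestin recruitment was read as luminescence after 1 h with detection reagent at ambient temperature.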
# D2 ag-1: HTS Assay for Allosteric Agonists of the Human D2 Dopamine Receptor: Primary Screen for Agonists; AID 485358, 2010; HEK293 T-REx D2 cells, calcium flux agonist mode; activation, % at 2 µM; 0.53% of 340,000 active;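 active = activation over 3 SD above normal in the single-dose calcium agonist read, cut at about 30% in these data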; also: 0% is about no effect
#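 Tetracycline-induced HEK293 T-REx cells with force-coupled D2 receptor, plated overnight at 30 C, loaded with no-wash calcium dye. After a 10 s baseline, compound was pin-added and calcium flux read kinetically for 180 s; calcium rises flagged agonists.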
# D2 antag: HTS Assay for Allosteric Antagonists of the Human D2 Dopamine Receptor: Primary Screen for Antagonists; 2% of 340,000 active; inhibition, % at 10 µM; HEK293 TREx D2 cells, calcium flux, dopamine EC80; AID 485344, 2010; D(2) dopamine receptor (Homo sapiens), P14416; in the data active = inhibition above about 30%; inactive = below that, where a call was filed; also: 0% is about no effect
#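 Calcium mobilization kinetics were recorded at 1 s intervals in tetracycline-induced HEK293 T-REx D2 cells, first for 180 s after compound addition and then 180 s after EC80 dopamine.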
# D2 ag-2: Beta-Arrestin HTS for Positive Allosteric Modulators of the Human D2 Dopamine Receptor: Agonists; D(2) dopamine receptor (Homo sapiens), P14416; DiscoveRx PathHunter D2 beta-arrestin, luminescence, 90 min; 100% = 57 uM dopamine signal; activation, % (test concentration not listed); 0.084% of 360,000 active; in the data active = activation above about 40%; inconclusive = between about 15% and that limit
#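 Agonist mode: compounds alone added to overnight-plated D2 PathHunter cells for 90 min at 37 C, with 57 uM final dopamine (EC100) defining full response. Beta-arrestin recruitment detected by chemiluminescent reagent, read after 1 h at ambient temperature.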
# D2 PAM-2: HTS Assay for Positive Allosteric Modulators of the Human D2 Dopamine Receptor: Primary Screen for Potentiators. D(2) dopamine receptor (Homo sapiens), P14416. potentiation, % at 10 µM. 0.34% of 340,000 active. HEK293 T-REx D2, calcium flux, EC20 dopamine potentiation;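 active = potentiation over 3 SD above the plate norm, cut at about 30% in these data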; also: 0% is about no effect
#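 Calcium flux readout, no-wash dye, 1 read/s. Inducible HEK293 Trex D2 line, overnight 30 C. Compound alone 180 s (agonist flags), then EC20 dopamine, another 180 s to score potentiation.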
# The depositor's hits bear a star; ? = inconclusive; . = no result shown; ! = not active in a repeat. An excerpt weighted towards active compounds, which were near 2.4% of everything screened.
SMILES,D2 PAM-1,D2 ag-1,D2 antag,D2 ag-2,D2 PAM-2
Nc1c(C(=O)Nc2ccc(OC(F)(F)F)cc2)sc2nc3c(cc12)N1CCC3CC1,.,0,.,.,-3
Oc1cc2c(cc1O)[C@H]1c3ccccc3CN[C@@H]1CC2,.,84*,92*,.,-25
COc1cc(/C=C/[N+](=O)[O-])ccc1O,0,2,-18,-1,5
COc1ccc(OC)c(CN2CCCC(C(=O)c3sccc3C)C2)c1 (stereo unspecified),-26,0,51*,-4,-25
COC(=O)C1=C(c2ccc(OC(F)(F)F)cc2)C[C@@H]2CC[C@H]1N2C(=O)NC1CCCCC1,-19,-1,12,1,-6
O=[N+]([O-])c1ccc(N2CCCCCC2)c2nonc12,-8,85*,11,-4,-20
CCOc1ccc(CN(CCc2ccc3c(c2)OCO3)Cc2cc(OC)ccc2O)cc1,.,0,.,.,-7
C1=C(c2c[nH]c3ccccc23)CCNC1,.,2,42*,.,-16
Cc1cc(C)cc(N2C(=O)NC(=O)/C(=C\c3cccn3-c3ccc(Cl)cc3)C2=O)c1,-7,0,38*,1,9
Cc1ccc(S(=O)(=O)N(C)C)cc1NC(=O)C(C)[N+]12CCN(CC1)CC2 (stereo unspecified),5,-7,32*,-4,-6
CCCCOCCCn1c(N)c(C(=O)OC(C)COC)c2nc3ccccc3nc21 (stereo unspecified),-29,-2,-13,-8,-2
CC(=NCCC1=CCCCC1)c1c(O)n(-c2ccccc2)c(=O)[nH]c1=O,-3,0,31*,-5,-9
O=C(NCc1ccc(C(=O)N2CCC3(CC2)OCCO3)cc1)c1ccc2c(c1)OCO2,-7,0,-22,-2,5
CC1CN=C(NCc2ccc(F)cc2)S1 (stereo unspecified),-5,37*,4,-2,-7
O=c1[nH]c2ccccc2n1C1CCN(C(CCc2ccccc2)c2nnnn2-c2ccc3c(c2)OCCO3)CC1 (stereo unspecified),58*,.,.,11,.
O=[N+]([O-])c1ccc(NCc2ccccc2)c2nonc12,4,135*,44*,5,-21
CCOP(=O)(CCP(=O)(OCC)OCC)OCC.C[CH2][Sn]([Cl])([Cl])[CH2]C,-29,.,.,-5,.
CCOc1ccc(CN(CCc2ccc3c(c2)OCO3)Cc2cccc(Br)c2)cc1,.,.,.,.,1
CCCCCCCCCOc1ccc2[nH]cc(CCN)c2c1,.,2,13,.,-18
Cc1ccc(NC(=O)CN2C(=O)CN=C(c3ccccc3)c3ccccc32)c(C)c1,.,0,.,.,-5
CNCCc1c[nH]c2ccc(O)cc12,?,.,.,55*,.
COc1ccc(/C=C/c2nc3ccccc3c(=O)n2-c2ccc(C)cc2)cc1O,.,0,.,.,.
Cc1cccc(NC2=NCCCS2)c1C,-6,0,38*,2,-10
CN1CCN(c2csc3ccc(F)cc3c2=O)CC1,.,.,.,.,17
CCN(CC)CCCOC(=O)C(OC(C)C)(c1ccccc1)c1ccccc1,-17,-1,57*,-2,-25
SMILES,D2 PAM-1,D2 ag-1,D2 antag,D2 ag-2,D2 PAM-2
COC(=O)c1ccc(CN2CCN(Cc3ccccc3)CC2)cc1,-12,0,-5,-1,-19
CN1CCc2c([nH]c3ccccc23)C1,-105,0,51*,-4,-25
COc1ccccc1CN1CCN(C(=O)COc2ccccc2)CC1,-37,-1,33*,-2,-12
O=C1NCN(c2ccccc2)C12CCN(C(c1ccccc1)c1nnnn1C1CCCC1)CC2 (stereo unspecified),-12,.,.,-2,.
Clc1ccc(C(OCCN2CCCCC2)c2ccccc2)cc1 (stereo unspecified),0,0,43*,-6,-20
Cc1ccc(-n2c(=O)[nH]c3ccc(Br)cc3c2=O)cc1,.,0,.,.,-5
O=S1(=O)N(CCN2CC=C(c3c[nH]c4cc(F)ccc34)CC2)c2cccc3c2N1CCC3,-20,2,64*,12,-25
Cc1ccccc1NC1=NCCCS1,-11,1,-22,-1,6
OCCN1C2CCC1CC(O)(c1ccc(F)cc1)C2 (stereo unspecified),-39,1,48*,-2,-19
Cc1cccc(N=C2c3cc([N+](=O)[O-])ccc3-c3c2cc([N+](=O)[O-])cc3[N+](=O)[O-])c1,109*,.,.,10,.
FC(F)(F)c1ccc2c(c1)N(CCCN1CCN(CCCl)CC1)c1ccccc1S2,-44,1,75*,-2,-26
COC(=O)CC1=C(C(=O)OC)C2(C(=O)Nc3c(C)cccc32)C(C#N)=C(N)O1 (stereo unspecified),70*,0,5,12,3
CC(=O)NC1CC2CCC(C1)N2 (stereo unspecified),-13,0,12,0,36*
Cc1cc(C)cc(-n2c(/C=C/c3cccc(F)c3)nc3ccccc3c2=O)c1,.,0,.,.,7
N#Cc1cc2c(nc1SCC(=O)Nc1ccc(F)c(Cl)c1)C1CCN2CC1,.,0,.,.,3
NCCc1c[nH]c2ccc(F)cc12,.,5,95*,.,-28
CC1OC(C[N+](C)(C)C)CC1O (stereo unspecified),-1,0,-15,-1,4
Cc1cccc(Cn2cccc(C(=O)Nc3nnc(C)s3)c2=O)c1,.,-1,.,.,3
C[n+]1c(-c2ccccc2)c2cc(N)ccc2c2ccc(N)cc21,25,5,-11,7,-6
CCCCC1(CCCC)C(=O)NC(=Nc2cccc(C)c2)NC1=O,-14,0,-17,-3,14
O=C(/C=C/c1c[nH]c2ccccc12)c1c(O)n(CCc2ccccc2)c(=O)[nH]c1=O,-3,40*,37*,-1,-7
CCC(C)C(NC(=O)CCCNC(=O)CCC(=O)OC1O[C@H]2OC3(C)CC[C@H]4[C@H](C)CCC(C1C)C24OO3)C(=O)O (stereo partly specified),.,0,18,.,16
Cc1ccsc1C(=O)C1CCCN(Cc2cc(C(C)C)n[nH]2)C1 (stereo unspecified),-16,-1,80*,0,-32
O=C(NCC1=C(c2ccc3ccccc3c2)C[C@@H]2CC[C@H]1N2Cc1ccco1)c1ccc([N+](=O)[O-])cc1,-10,.,.,-7,.
Cc1cc(C)cc(N2C(=O)NC(=O)/C(=C\c3cccn3-c3ccccc3)C2=O)c1,-2,4,-6,-3,19
O=C(NC(Oc1ccccc1)C(Cl)(Cl)Cl)c1ccccc1 (stereo unspecified),-4,-1,16,-1,-4
